Five compounds from PubChem BioAssay (NCATS) can be followed below.

A number with no mark means an inactive call. Inconclusive results are not listed. The source made the active and inactive calls. Unless noted, calls follow the shape of the dose curve; as a rule, active = well fitted curve in the direction sought with a large enough effect; inconclusive = small, poorly fitted or top-dose-only effect, or another doubt; inactive = no such curve, though single readings can be large; an effect the other way counts as inactive or inconclusive. Where only a bound is given, the exact number is not on record here.

Assay [1] in a line: AP1 Signaling Pathway (AID 357; active = well fitted curve in either direction with a large enough effect, not every such curve was filed as active; also: % is scaled to controls: 0 for no effect and ±100 for the full control effect). The following applies: ME-180 AP-1-bla reporter, EGF-induced, beta-lactamase ratio, 5 h; at 17.2 µM (top of the series) unless noted. An outline of the steps:
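ME-180 cells with beta-lactamase reporter under AP-1 response element, stimulated with EC50 EGF; compounds tested in titration series, 5 h at 37 °C. CCF4 substrate added 2.5 h at room temperature; 460/530 nm emission ratio gave %activity and AC50.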

Assay [2] addresses Glucocorticoid receptor (Homo sapiens) (UniProt P04150). As to the kind of experiment: GR-GFP Redistribution (AID 450;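 active = compounds whose dose series gives a full or clear partial fitted curve of increased nuclear translocation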; also: potency is read from the fitted curve at half-maximal effect). The following applies: U2OS GR-GFP nuclear translocation, laser cytometry, 2 h.
Assay [3] shares this target. As to the kind of experiment: GR-EFC Redistribution (AID 451; calls by dose curve; also: potency is read from the fitted curve at half-maximal effect). The conditions noted are these: CHO-K1 GR-EFC translocation, beta-gal luminescence, 2 h. The method, boiled down: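 CHO-K1 cells stably expressing nuclear-localized β-gal enzyme acceptor and GR fused C-terminally to the enzyme donor fragment; ligand-driven nuclear translocation restores β-gal by complementation. Compounds titrated up to 46 uM final, 2 h at 37 °C; luminescence read.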

In assay [4] the target is 3',5'-cyclic-AMP phosphodiesterase 4B (Homo sapiens) (UniProt Q07343). As to the kind of experiment: qHTS Assay for Inhibitors of PDE-IV (AID 607; active = well fitted activation curve with a large enough effect in the main read-out, with a control signal flat, not every such curve was filed as active; also: % of control where 0% means no effect). An outline of the steps: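 Cell-based read-out of cAMP via a modified cyclic nucleotide-gated channel and membrane potential dye (535/590 nm) in HEK293 cells expressing PDE4 endogenously. Compounds tested up to 22.9 uM final; 100 uM RO 20-1724 reference.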
Chain of 3',5'-cyclic-AMP phosphodiesterase 4B (Homo sapiens) (Q07343 whole entry, looked up): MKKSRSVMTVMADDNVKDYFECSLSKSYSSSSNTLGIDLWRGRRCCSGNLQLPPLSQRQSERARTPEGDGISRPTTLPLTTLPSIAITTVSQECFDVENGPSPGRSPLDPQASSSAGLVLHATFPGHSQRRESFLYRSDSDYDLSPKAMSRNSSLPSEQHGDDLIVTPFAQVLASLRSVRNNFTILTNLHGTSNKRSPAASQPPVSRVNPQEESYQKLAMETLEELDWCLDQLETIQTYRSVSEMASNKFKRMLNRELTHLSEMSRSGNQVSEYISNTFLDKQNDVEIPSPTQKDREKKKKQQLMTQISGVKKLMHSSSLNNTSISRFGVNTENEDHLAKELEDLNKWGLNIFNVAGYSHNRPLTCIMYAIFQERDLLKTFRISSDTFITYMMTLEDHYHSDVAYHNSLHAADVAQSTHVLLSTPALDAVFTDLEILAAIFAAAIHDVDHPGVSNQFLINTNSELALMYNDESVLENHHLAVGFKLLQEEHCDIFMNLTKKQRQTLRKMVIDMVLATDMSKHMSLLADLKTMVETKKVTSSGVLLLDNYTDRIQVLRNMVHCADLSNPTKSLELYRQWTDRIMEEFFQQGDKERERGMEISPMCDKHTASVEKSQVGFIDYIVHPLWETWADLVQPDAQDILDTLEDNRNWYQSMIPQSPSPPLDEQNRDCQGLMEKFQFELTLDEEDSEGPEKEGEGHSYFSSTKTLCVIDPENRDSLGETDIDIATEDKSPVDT
Background: qHTS replaces the single test concentration by a dilution series.

Assay [5] addresses Guanine nucleotide-binding protein G(i) subunit alpha-1 (Homo sapiens) (UniProt P63096). Briefly: qHTS Assay for Inhibitors of RGS12 GoLoco Motif Activity (Green Fluorophore) (AID 879).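 Also: 0% = labeled peptide with Gαi1 and full inhibition = labeled peptide alone without protein; negative values mean loss of peptide binding seen as reduced polarization.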 The method, boiled down: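 A drop in FITC polarization marked displacement of the FITC-tagged RGS12 GoLoco peptide (10 nM) from Gαi1 (50 nM). Compounds were incubated 10 min at room temperature in Tris pH 7.5 buffer containing 150 mM NaCl, 0.1 mM GDP and 0.05% NP40; unlabeled peptide titration served as control.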

A short description of assay [6]: qHTS Assay for Identification of Small Molecule Antagonists for NFkB Signaling Pathway (AID 895; active = well fitted inhibition curve with a large enough effect in the signal ratio, with a control signal flat, not every such curve was filed as active; the % refers to the signal ratio; also: % is scaled to controls: 0 for no effect and ±100 for the full control effect). An outline of the steps:
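NFkB-bla ME-180 cervical carcinoma cells with beta-lactamase reporter under NFkB response element; compounds added, then TNF alpha at 10 pM final (EC50), 5 h at 37 C. LiveBLAzer substrate 2 h, room temperature; emission 460/530 nm at 405 nm excitation.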

The nature of assay [7]: qHTS Assay for Identification of Small Molecule Agonists for Hypoxia Response Element Signaling Pathway (AID 914; active = well fitted activation curve with a large enough effect in the signal ratio, with a control signal flat, not every such curve was filed as active; the % refers to the signal ratio; also: % of control where 0% means no effect). The conditions noted are these: ME-180 (cervical carcinoma) HRE-bla reporter, beta-lactamase ratio, CoCl2, 17 h; activation: active compounds read high. An outline of the steps:
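HRE-bla ME-180 cells with beta-lactamase reporter under hypoxia response element, compounds with EC50 CoCl2 for 17 hours at 37 C. CCF4 substrate, 460nm/530nm emission ratio gave %Activity; AC50 from titration series.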

For assay [8], the target named is Muscarinic acetylcholine receptor M1 (Rattus norvegicus) (UniProt P08482). Briefly: qHTS Assay for Antagonists of Acetylcholine Muscarinic M1 Receptor: Kinetic Measurement of Intracellular Calcium Response (AID 943). Also: potency is read from the fitted curve at half-maximal effect; nearly all actives have a fitted effect of over 75% in size. An outline of the steps:
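Antagonism is measured as inhibition of the carbachol-evoked calcium rise in CHO cells transfected with rat M1. Cells are dye-loaded, exposed to compound for 10 min, then stimulated with 100 nM carbachol (EC80).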

The target of assay [9] is Pyruvate kinase (Leishmania mexicana) (UniProt Q27686). Briefly: qHTS Validation Assay for Inhibitors of Leishmania Mexicana Pyruvate Kinase (AID 945).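 Also: 0% = DMSO only neutral control wells.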 An outline of the steps:
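Eight-point qHTS titrations in triplicate, data normalized to DMSO neutral control. Reaction: 0.2 nM LmPYK E451W mutant, 0.5 mM PEP, 0.1 mM ADP, 7 mM MgCl2, pH 7.2, one hour at room temperature; luminescent ATP detection.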

Assay [10] concerns the target Pyruvate kinase PKM (Homo sapiens) (UniProt P14618). As to the kind of experiment: qHTS Assay for Activators of Human Muscle Pyruvate Kinase (AID 954; active = well fitted curve in the direction sought with a large enough effect, not every such curve was filed as active;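 also: 0% = uninhibited enzyme and -100% = no enzyme or full thiadiazolimine inhibition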). An outline of the steps: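 ATP production by PKM2 detected via luciferase luminescence after 1 h room-temperature reaction (0.1 nM enzyme, PEP at Km 0.5 mM, ADP 0.1 mM, pH 7.2 imidazole buffer). Inhibition scaled to no-enzyme control; activation referenced to 0.3 nM enzyme wells.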

Assay [11] has as its target Alpha-galactosidase (Coffea arabica) (UniProt Q42656). Briefly: Counterscreen for Glucocerebrosidase Inhibitors: qHTS Assay for Coffee Bean alpha-Galactosidase at pH 4.5 (AID 957).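 Also: plate controls were enzyme alone for no effect and no enzyme for full effect.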 The method, boiled down:
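Enzyme is added first (2 nM final), then compounds titrated from 0.7 nM to 77 uM, then 80 uM 4-methylumbelliferyl alpha-D-galactopyranoside; after 20 min at room temperature a pH 10 NaOH/glycine stop precedes fluorescence reading at 365/440 nm.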

Assay [12] has as its target Alpha-galactosidase A (Homo sapiens) (UniProt P06280). As to the kind of experiment: Counterscreen for Glucocerebrosidase Inhibitors: qHTS Assay for Human alpha-Galactosidase at pH 4.5 (AID 992). Also: 0% is about no effect. The method, boiled down:
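Fluorogenic 1536-well qHTS at pH 4.5 (citrate, Tween-20): 2 nM enzyme, 80 uM 4-MU-alpha-galactoside, 20 min room temperature, NaOH/glycine stop. Titration 0.7 nM to 77 uM, data normalized to no-enzyme and full-activity controls, Hill-fitted AC50.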
On the technique in general: A counterscreen serves to expose hits that act by an unwanted route or on another target.

Assay [13] deals with alpha-glucosidase (Oryza sativa, rice) (UniProt Q653V4). As to the kind of experiment: Counterscreen for Glucocerebrosidase Inhibitors: qHTS Assay for Rice alpha-Glucosidase at pH 5.0 (AID 997).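 Also: 0% = full activity with enzyme and -100% = basal without enzyme.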 An outline of the steps:
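Endpoint fluorogenic assay at pH 5.0: compounds (0.7 nM to 77 uM) titrated against 4 nM rice enzyme and 400 uM 4-MU-alpha-glucoside for 20 min at room temperature; NaOH/glycine stop, read ex 365/em 440 nm, Hill-fitted AC50.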

Assay [14] concerns the target Alpha-galactosidase (Coffea arabica) (UniProt Q42656). Briefly: Counterscreen for Glucocerebrosidase Inhibitors: qHTS Assay for Coffee Bean alpha-Galactosidase at pH 5.9 (AID 998).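 Also: plate controls were uninhibited enzyme for no effect and no-enzyme basal signal for full effect.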 The method, boiled down: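 In 50 mM citric acid pH 5.9 with 0.005% Tween-20, coffee bean enzyme hydrolyses 80 uM 4-MU alpha-D-galactopyranoside over 20 min at RT. Activity is normalized to controls; AC50 comes from Hill-modelled concentration-response data.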

The nature of assay [15]: Stat Signaling Pathway (AID 446; active = well fitted curve in either direction with a large enough effect, not every such curve was filed as active;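 also: ME-180 cervical cancer cells given 40 pM IL-6 alongside compound; SIE-controlled beta-lactamase reporter measured as 460/530 nm FRET emission ratio; % is scaled to controls: 0 for no effect and ±100 for the full control effect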). An outline of the steps: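 FRET read-out (405 nm excitation, 460/530 nm emission) of a beta-lactamase reporter under a STAT-inducible element in ME-180 cervical carcinoma cells. Cells with compound receive 40 pM IL-6 for 5 h. Values are normalised to AC90 stimulation and AC90 JAK-inhibitor controls.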
In assay [16] the target is Cytochrome P450 1A2 (Homo sapiens) (UniProt P05177). As to the kind of experiment: p450-cyp1a2 (AID 410; calls by dose curve). The method, boiled down:
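O-Demethylation of luciferin 6' methyl ether by human CYP1A2 is monitored as luciferase luminescence. Substrate sits at Km (100uM); enzyme is 20nM. Values are scaled to 57 uM furafylline as maximal inhibition.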

Assay [17] concerns the target Mitogen-activated protein kinase 10 (Mus musculus) (UniProt Q61831). Briefly: JNK3 AlphaScreen Assay (AID 530; active = well fitted curve in either direction with a large enough effect, not every such curve was filed as active;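 also: kinase came from lysate of stimulated human HepG2 cells; signal reports phosphorylation of biotinylated GST-cJun 1-79 at Ser73 with 10 µM ATP; % is scaled to controls: 0 for no effect and ±100 for the full control effect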). The method, boiled down:
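Phosphorylation of biotinylated GST-cJun(1-79) at Ser73 is measured by AlphaScreen proximity luminescence. Enzyme is JNK3 in HepG2 lysates activated with interleukin-1beta and tumor necrosis factor alpha; ATP is 10 uM final.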
On the technique in general: Bead proximity is the source of the signal in Alpha formats.

Assay [18] addresses Cytochrome P450 2C9 (Homo sapiens) (UniProt P11712). As to the kind of experiment: qHTS Assay for Inhibitors and Substrates of Cytochrome P450 2C9 (AID 883). Also: % is scaled to controls: 0 for no effect and ±100 for the full control effect; nearly all actives have a fitted effect of over 60% in size. The method, boiled down: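 Human CYP2C9 (10nM) hydroxylated Luciferin-H (100uM, at its KM) to luciferin in 25mM KPO4. Compound was preincubated 10 min at 37C, then NADPH regeneration started a 60 min reaction at 37C. Luminescence was read after detection reagent, normalized to 57uM sulphaphenazole.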

Assay [19] addresses Cytochrome P450 2D6 (Homo sapiens) (UniProt P10635). Briefly: qHTS Assay for Inhibitors and Substrates of Cytochrome P450 2D6 (AID 891). Also: nearly all actives have a fitted effect of over 60% in size. Also: potency is read from the fitted curve at half-maximal effect. The method, boiled down:
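Luminescent read-out of luciferin formed by 5 nM human CYP2D6 demethylating 30 uM Luciferin-ME EGE (Km level) over 60 min at room temperature after NADPH regeneration addition. Data normalized to full inhibition by 1.43 uM quinidine.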

Assay [20] deals with Cytochrome P450 2C19 (Homo sapiens) (UniProt P33261). As to the kind of experiment: qHTS Assay for Inhibitors and Substrates of Cytochrome P450 2C19 (AID 899). Also: % is scaled to controls: 0 for no effect and ±100 for the full control effect; nearly all actives have a fitted effect of over 60% in size. An outline of the steps: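 Human CYP2C19 (5nM) with Luciferin-H EGE at 10uM (its KM) in 50mM KPO4 was preincubated with compound for 10 min at 37C. NADPH regeneration started a 60 min 37C reaction. Luciferin was read by luminescence, normalized to 57uM ketoconazole.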
Chain of Cytochrome P450 2C19 (Homo sapiens) (P33261 whole entry, looked up): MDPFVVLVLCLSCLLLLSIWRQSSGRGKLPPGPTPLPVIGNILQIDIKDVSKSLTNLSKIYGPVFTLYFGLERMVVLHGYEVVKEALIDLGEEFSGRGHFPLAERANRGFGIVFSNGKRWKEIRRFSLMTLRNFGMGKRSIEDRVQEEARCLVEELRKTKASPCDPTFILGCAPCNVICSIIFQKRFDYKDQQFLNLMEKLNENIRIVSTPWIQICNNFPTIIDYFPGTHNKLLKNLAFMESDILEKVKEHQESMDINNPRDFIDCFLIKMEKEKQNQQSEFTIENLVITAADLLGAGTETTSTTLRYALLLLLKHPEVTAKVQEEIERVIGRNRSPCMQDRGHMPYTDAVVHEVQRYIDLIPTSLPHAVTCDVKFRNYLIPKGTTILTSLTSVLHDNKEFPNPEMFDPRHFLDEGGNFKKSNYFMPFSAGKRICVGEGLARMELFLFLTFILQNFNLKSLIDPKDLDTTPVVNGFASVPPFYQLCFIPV

Chain of Glucocorticoid receptor (Homo sapiens) (P04150 whole entry, looked up, the tested form may be a part): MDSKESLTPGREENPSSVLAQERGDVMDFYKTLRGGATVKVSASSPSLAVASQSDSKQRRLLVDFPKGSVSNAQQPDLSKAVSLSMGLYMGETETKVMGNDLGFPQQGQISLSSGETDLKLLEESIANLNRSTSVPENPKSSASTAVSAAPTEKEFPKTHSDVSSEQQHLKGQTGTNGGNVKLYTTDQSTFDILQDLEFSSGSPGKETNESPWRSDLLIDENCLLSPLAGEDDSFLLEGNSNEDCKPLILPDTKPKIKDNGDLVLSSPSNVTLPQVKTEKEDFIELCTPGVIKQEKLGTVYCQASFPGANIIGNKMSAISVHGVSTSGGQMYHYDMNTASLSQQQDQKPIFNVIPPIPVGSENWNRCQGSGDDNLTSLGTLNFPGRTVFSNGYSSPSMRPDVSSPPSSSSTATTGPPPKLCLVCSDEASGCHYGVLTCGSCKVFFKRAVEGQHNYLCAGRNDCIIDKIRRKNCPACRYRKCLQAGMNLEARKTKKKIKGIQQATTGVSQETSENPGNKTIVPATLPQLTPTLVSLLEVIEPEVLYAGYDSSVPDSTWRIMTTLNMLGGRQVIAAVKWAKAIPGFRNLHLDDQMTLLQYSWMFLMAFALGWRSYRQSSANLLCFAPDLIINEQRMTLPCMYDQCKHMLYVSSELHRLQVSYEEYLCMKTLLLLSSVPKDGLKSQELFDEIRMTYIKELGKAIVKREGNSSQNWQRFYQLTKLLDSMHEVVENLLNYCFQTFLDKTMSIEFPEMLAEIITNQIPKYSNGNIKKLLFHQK
Chain of Cytochrome P450 1A2 (Homo sapiens) (P05177 whole entry, looked up): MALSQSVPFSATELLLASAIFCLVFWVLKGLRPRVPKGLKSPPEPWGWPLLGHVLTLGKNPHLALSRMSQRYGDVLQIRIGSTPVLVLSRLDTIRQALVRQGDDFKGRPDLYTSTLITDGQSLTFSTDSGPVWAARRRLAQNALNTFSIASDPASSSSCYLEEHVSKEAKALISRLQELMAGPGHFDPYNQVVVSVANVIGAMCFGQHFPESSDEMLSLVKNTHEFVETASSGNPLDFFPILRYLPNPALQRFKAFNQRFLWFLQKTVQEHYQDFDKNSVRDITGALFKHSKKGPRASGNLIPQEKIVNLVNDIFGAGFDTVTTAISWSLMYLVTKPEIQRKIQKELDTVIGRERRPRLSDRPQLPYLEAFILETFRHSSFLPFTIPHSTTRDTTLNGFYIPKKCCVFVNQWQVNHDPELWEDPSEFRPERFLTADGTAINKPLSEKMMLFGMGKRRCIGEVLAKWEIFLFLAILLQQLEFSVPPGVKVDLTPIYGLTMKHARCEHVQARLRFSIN
Chain of Cytochrome P450 2D6 (Homo sapiens) (P10635 whole entry, looked up): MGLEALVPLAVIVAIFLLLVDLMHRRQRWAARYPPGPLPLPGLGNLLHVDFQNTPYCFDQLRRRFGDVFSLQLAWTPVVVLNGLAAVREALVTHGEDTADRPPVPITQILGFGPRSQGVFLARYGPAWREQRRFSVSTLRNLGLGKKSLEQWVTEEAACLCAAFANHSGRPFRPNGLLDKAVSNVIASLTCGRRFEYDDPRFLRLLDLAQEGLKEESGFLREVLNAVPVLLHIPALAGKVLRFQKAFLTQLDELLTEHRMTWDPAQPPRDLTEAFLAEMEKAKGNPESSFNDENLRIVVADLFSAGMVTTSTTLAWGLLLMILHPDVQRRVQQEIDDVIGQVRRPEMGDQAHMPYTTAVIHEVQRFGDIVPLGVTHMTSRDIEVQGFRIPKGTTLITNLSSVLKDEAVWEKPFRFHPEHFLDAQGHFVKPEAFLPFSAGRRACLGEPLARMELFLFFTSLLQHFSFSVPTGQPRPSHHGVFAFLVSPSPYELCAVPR
Chain of Cytochrome P450 2C9 (Homo sapiens) (P11712 whole entry, looked up): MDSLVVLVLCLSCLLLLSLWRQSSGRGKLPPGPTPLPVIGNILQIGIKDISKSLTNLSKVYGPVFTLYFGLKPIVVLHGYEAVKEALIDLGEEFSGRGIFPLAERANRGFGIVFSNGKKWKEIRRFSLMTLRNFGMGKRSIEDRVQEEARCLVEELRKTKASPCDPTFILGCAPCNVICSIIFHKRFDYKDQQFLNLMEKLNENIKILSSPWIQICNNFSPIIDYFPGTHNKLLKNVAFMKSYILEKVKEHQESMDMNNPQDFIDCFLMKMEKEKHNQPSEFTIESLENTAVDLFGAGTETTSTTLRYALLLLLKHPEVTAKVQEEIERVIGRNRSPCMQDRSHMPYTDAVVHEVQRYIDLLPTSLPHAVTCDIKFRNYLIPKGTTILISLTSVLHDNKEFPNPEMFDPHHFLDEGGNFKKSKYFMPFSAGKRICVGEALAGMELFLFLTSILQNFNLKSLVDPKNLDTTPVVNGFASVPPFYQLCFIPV
Chain of Alpha-galactosidase (Coffea arabica) (Q42656 whole entry, looked up): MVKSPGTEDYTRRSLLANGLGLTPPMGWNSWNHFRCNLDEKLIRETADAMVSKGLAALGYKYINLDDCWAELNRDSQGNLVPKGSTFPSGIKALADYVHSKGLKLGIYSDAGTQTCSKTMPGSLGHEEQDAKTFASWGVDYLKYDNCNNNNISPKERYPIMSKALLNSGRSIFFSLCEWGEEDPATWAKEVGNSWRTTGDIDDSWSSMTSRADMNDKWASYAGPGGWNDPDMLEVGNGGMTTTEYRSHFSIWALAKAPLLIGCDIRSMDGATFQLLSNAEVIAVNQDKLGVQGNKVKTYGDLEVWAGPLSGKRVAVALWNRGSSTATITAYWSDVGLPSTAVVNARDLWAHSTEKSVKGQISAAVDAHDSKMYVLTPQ
Chain of Alpha-galactosidase A (Homo sapiens) (P06280 whole entry, looked up): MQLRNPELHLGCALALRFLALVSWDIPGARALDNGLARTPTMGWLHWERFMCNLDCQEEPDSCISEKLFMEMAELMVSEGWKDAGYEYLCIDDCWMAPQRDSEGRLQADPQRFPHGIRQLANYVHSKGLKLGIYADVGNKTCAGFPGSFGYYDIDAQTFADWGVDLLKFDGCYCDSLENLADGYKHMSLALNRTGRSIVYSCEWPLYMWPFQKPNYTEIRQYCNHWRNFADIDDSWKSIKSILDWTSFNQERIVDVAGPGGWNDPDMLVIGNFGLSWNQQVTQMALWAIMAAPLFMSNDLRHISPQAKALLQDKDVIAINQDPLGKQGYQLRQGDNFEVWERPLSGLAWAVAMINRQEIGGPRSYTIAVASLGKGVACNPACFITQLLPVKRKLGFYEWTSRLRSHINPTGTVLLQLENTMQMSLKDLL
Chain of Guanine nucleotide-binding protein G(i) subunit alpha-1 (Homo sapiens) (P63096 whole entry, looked up): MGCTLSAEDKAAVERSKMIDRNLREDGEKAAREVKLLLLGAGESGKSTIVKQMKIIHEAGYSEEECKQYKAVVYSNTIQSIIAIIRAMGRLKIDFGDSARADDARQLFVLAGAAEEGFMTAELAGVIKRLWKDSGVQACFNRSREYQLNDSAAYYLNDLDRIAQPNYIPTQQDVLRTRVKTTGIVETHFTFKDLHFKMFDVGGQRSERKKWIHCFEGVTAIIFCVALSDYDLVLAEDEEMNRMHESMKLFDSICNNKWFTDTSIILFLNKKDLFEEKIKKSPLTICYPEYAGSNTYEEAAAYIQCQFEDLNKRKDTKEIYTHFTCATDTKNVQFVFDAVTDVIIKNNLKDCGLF

As to `NC(=O)c1ccc(OC[C@H](O)CN2CC=C(c3ccc(F)cc3)CC2)cc1`, the activity change, negative = inhibition in [1] was 18.4% [at 38 µM]. In addition, the Potency in assay [2] is more than 46 µM; in [3] it was more than 46 µM; in assay [8], 6.31 µM (active). The result in assay [4], in [10], in assay [11], in assay [12], in assay [13] and in [14] was inactive. Besides, the Potency entry in [5], in assay [6] and in assay [9] was “inactive” throughout. Moreover, the activation in [7] was -0.382%.
Regarding `COc1ccc(OC)c([C@@H](O)[C@H](C)NC(C)(C)C)c1`, the activity change, negative = inhibition in assay [1] was 8.72%. The outcome in assay [15] was inactive. The Potency in [2] was more than 20.6 µM. The activation in assay [7] is 0.127%.
As for `CC[C@H]1CN2CC[C@@H]1C[C@@H]2[C@H](O)c1ccnc2ccccc12`, the Potency entry in [16], in [18] and in assay [20] was “inactive” each time. Besides, the Potency in [2] is more than 46 µM; in assay [3], more than 46 µM; in [19] it was 3.16 µM (active). Also, the result in [17] and in assay [4] was inactive.
`CCOC(=O)c1cc(C)n(CCc2cnc[nH]2)c1C`: the activity change, negative = inhibition in assay [1] was 3.65%. Besides, the outcome in [15] was inactive. In addition, the Potency in assay [2] was more than 20.6 µM.
For the compound `O=C1C[C@H]2OCCC=C3CN4CC[C@@]56c7ccccc7N1[C@@H]5[C@H]2[C@H]3C[C@@H]46`, the Potency result in assay [16], in assay [18], in assay [19] and in [20] was “inactive” in each case. Further, the Potency in [2] and in assay [3] was more than 46 µM in each case. Besides, the result in assay [17] and in [4] was inactive.
